# Only some compounds are listed: those with a hit (about 7.8% of all), similar ones and a draw of the others.
# HCMV inh – human cytomegalovirus inhibition; 410,000 tested, 4.5% active; activity change, negative = inhibition, % at 57.5 µM; HFF cells, HCMV-luciferase reporter, 72 h; stronger effect = lower value; in the data active means activity change below about -60%; inconclusive means no clear call, values can overlap the other calls; inactive means above about -39%
#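 Human foreskin fibroblasts infected with luciferase-reporter HCMV at MOI 1 PFU/cell, compounds at two doses. Luciferase measured 72 h post infection; normalized to buffer-only basal and Salinomycin (10uM) controls.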
# Lassa entry inh – Lassa virus entry inhibition | 300,000 tested, 1.2% active | AID 540256 | Lassa virus pseudotype entry inhibition, cell reporter | Potency, µM (series often up to 37.9 µM), inactives show at the highest dose activity change, negative = inhibition, hits mostly inhibitors; calls by dose curve; tested in HEK293 cells; further: potency means the concentration at half of the fitted maximal effect; nearly all actives have a fitted effect of over 50% in size
# Vaccinia mCherry – inhibitors of vaccinia virus infection (mCherry reporter signal); Vaccinia virus mCherry reporter infection, fluorescence; Potency, µM (highest dose often 36.5 µM), for inactives: at the top dose activity change, negative = inhibition, hits mostly inhibitors; 310,000 tested, 0.63% active; AID 720579; calls by dose curve; tested in A549 cells; further: potency means the concentration at half of the fitted maximal effect; nearly all actives have a fitted effect of over 35% in size
# VACV Venus inh – inhibitors of vaccinia virus (Venus reporter); Vaccinia virus Venus reporter expression, fluorescence; 330,000 tested, 0.46% active; Potency, µM (titrated, usually from 36.5 µM), inactives show top-dose activity change, negative = inhibition, hits mostly inhibitors; calls by dose curve; tested in A549 cells; further: potency means the concentration at half of the fitted maximal effect; nearly all actives have a fitted effect of over 30% in size
# HCV inhibitor – blocks hepatitis C virus; Huh7.5.1 HCVcc-Cre infection, luciferase reporter, 44 h; Potency, µM (top dose mostly 41.8 µM), for the others: top-dose activity change, negative = inhibition, most hits filed as inhibitors; 340,000 tested, 3.4% active; AID 651820; active means well fitted inhibition curve with a large enough effect; inconclusive means small, poorly fitted or top-dose-only effect, or another doubt; inactive means no such curve, though single readings can be large or run the other way; further: potency means the concentration at half of the fitted maximal effect
#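 Infectious HCVcc-Cre (~0.5 moi) was added to cells just after compound, with cells seeded 4 h earlier at 1,000 per well. Luciferase activity after 44 h culture reported infection; substrate was incubated 15 min at room temperature before reading.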
# MARV entry inh – blocks Marburg virus binding to or entry into cells; Marburg virus pseudotyped entry inhibition, cell reporter; Potency, µM (doses to about 37.8 µM), without a hit: at the highest dose activity change, negative = inhibition, usual class: inhibitors; 300,000 tested, 1.8% active; AID 540276; calls by dose curve; tested in HEK293 cells; further: potency means the concentration at half of the fitted maximal effect
# Starred values were filed as active, the others as inactive; i = inactive; ? = inconclusive; · = no result shown; ! = a repeat was not active; [ ] = remark or other dose. On the % scale 0 is the no-effect control and ±100 the full control effect.
SMILES,HCMV inh,Lassa entry inh,Vaccinia mCherry,VACV Venus inh,HCV inhibitor,MARV entry inh
C=CCNc1nc2c(c(=O)n(C)c(=O)n2C)n1CCCCCC,-96*,-42%,·,·,?,?
CC1CC(C)CN(S(=O)(=O)c2ccccc2[N+](=O)[O-])C1 (stereo unspecified),-72*,2%,i,-14%,5%,-13%
O=c1c2ccccc2nnn1CSc1nc2cc(Cl)ccc2c(=O)n1Cc1ccco1,31,-2%,·,·,20%,6%
NCCc1ccn[nH]1,-67*,·,-1%,-15%,0%,·
COc1ccc(-c2cc(C)no2)cc1S(=O)(=O)N1CCN(C(=O)c2ccco2)CC1,14,·,·,·,-21%,·
O=C(c1ccc2c(c1)OCO2)N1CCC2(CC1)Oc1ccc(F)cc1C(=O)C21CC(c2ccc(Cl)cc2)=NO1 (stereo unspecified),0,·,i,-20%,10µM*,·
N#Cc1c(NC(=O)CCN2C(=O)c3ccccc3C2=O)oc(-c2ccccc2)c1-c1ccccc1,16,-6%,-5%,-22%,-27%,5%
CCCOc1ccc(-c2nc3c(c(=O)[nH]c(=O)n3Cc3ccccc3)n2CCO)cc1OCC,55,?,i,-15%,?,?
COc1cc2c(cc1OC)C(COc1ccc(C(C)C)cc1)N(C(=O)COc1ccccc1)CC2 (stereo unspecified),-7,?,-6%,-18%,·,·
Cc1ccc(C)c(-c2cc(C(=O)NCc3cccs3)c3ccccc3n2)c1,-12,-21%,·,·,13µM*,-4%
Cc1[nH]c2ccccc2c1C1(O)C(=O)N(Cc2ccccc2Cl)c2ccccc21 (stereo unspecified),?,?,-16%,-12%,·,-2%[46.1 µM]
Cc1ccc(CN2c3ccccc3S(=O)(=O)c3ccccc32)cc1,16,-22%[46.1 µM],0%,5%,·,·
CCc1ccc(/C=N/NC(=O)c2cc(C3CC3)nc3ccc(Br)cc23)s1,-63*,?,?,?,22µM*,?
COc1ccc(C2=NOC(Cn3nc(C(=O)NCc4cccs4)cc3-c3ccccc3)C2)cc1 (stereo unspecified),-15,·,-11%,-9%,10µM*,·
O=C(CSc1n[nH]c(-c2ccccc2Cl)n1)NCc1ccc(F)cc1,-3,13%[46.1 µM],-6%,-14%,·,·
Fc1ccc(Nc2nc(-c3ccncc3)cs2)cc1,71,12%,-8%,-21%,?,-61%
CN(C)c1cc[n+](CC(=O)Nc2ccc(Cl)c([N+](=O)[O-])c2)cc1,-96*,-10%[46.1 µM],?,-8%,8%,?
CN(Cc1ccc(F)cc1)C(=O)C(Cc1ccccc1)NC(=O)c1ccccc1 (stereo unspecified),-17,-21%,5%,-4%,-18%,?
CCC1CN2CCc3cc(OC)c(OC)cc3C2CC1CC1c2cc(OC)c(OC)cc2CCN1C(=O)C(Cc1c[nH]c2ccccc12)NC(=O)OC(C)(C)C (stereo unspecified),?,?,-12%,-26%,11µM*,?
Cc1ncc2c(c1CNC(=O)c1ccccc1F)CCN(C(=O)c1csc(-c3cccs3)n1)C2,·,·,-21%,-12%,·,·
COc1ccc(OC)c(S(=O)(=O)Nc2ccc(-c3ccc4nncn4n3)cc2)c1,?,-14%,8.9µM*,10µM*,?,?
O=C(c1cn(-c2ccccc2)nc1-c1ccccc1)N1CCN(c2ccccn2)CC1,-19,?,·,·,10µM*,?
COC(=O)CC1C(C)(C)C(OC(C)=O)C2CC3C4CC(=O)OC(c5ccoc5)[C@]4(C)CCC3[C@@]1(C)C2=O (stereo partly specified),·,·,i,-18%,·,·
Clc1ccc(/C=C/c2nc3ccccc3[nH]2)cc1,?,?,·,·,?,8.2µM*
CCOC(=O)C(O)C1CCc2c([nH]c3ccc(C)cc23)C1=O (stereo unspecified),29,11µM*,-16%,?,?,?
SMILES,HCMV inh,Lassa entry inh,Vaccinia mCherry,VACV Venus inh,HCV inhibitor,MARV entry inh
Cc1ccc(NC(=O)C2CCN(S(=O)(=O)c3ccc4c(c3)NC(=O)CO4)CC2)cc1,?,-20%[46.1 µM],-11%,-20%,?,-5%[46.1 µM]
COc1cccc(-c2c(NC(=O)c3ccco3)oc3ccccc3c2=O)c1,-18,·,11%,-2%,0.32µM*,·
COc1ccccc1NC(=O)CSc1nc(-c2ccc(C(C)(C)C)cc2)c(C#N)c(=O)[nH]1,-22,2%[46.1 µM],-15%,-8%,·,12%[46.1 µM]
COc1ccc(C(CC(=O)Nc2ccc(F)c(Cl)c2)N2Cc3ccccc3C2=O)cc1OC (stereo unspecified),-9,-6%[46.1 µM],5%,-7%,·,·
Fc1cccc(NC(=S)N2CCN(c3ccccn3)CC2)c1,-3,13µM*,-7%,-17%,-31%,-7%
CCn1cnc2c(Nc3cccc(Cl)c3)nc(C#N)nc21,60,·,·,·,·,·
CCOC(=O)c1ccc(S(=O)(=O)Nc2ccc3cn[nH]c3c2)cc1,-18,?,·,·,11µM*,-27%
CCOC(=O)C1CCC(CN(Cc2cccc(Br)c2)S(=O)(=O)c2ccc(C)cc2)CC1 (stereo unspecified),-3,-25%[46.1 µM],-13%,-10%,·,·
O=C(NCCc1ccccc1)c1ccc(NC(=O)C2CCC2)cc1,52,?,-5%,-10%,0.63µM*,·
Cc1ccccc1OC1C(=O)N(Cc2ccc3c(c2)OCO3)C1c1sccc1C (stereo unspecified),-71*,?,-20%,?,?,?
CNC(=O)c1c(NC(=O)c2ccc(S(=O)(=O)N3CCCC(C)C3)cc2)sc2c1CCC2 (stereo unspecified),-14,14%[46.1 µM],-25%,-15%,·,·
CS/C(=C\[N+](=O)[O-])Nc1ccc(OC(F)(F)F)cc1,-61*,·,·,·,-23%,·
CCC(C(=O)NCc1ccc2c(c1)CCN2C(=O)c1ccc(F)cc1)c1ccccc1 (stereo unspecified),11,?,-1%,-4%,·,·
COc1cccc(C(=O)c2sc(Nc3ccc(F)c(Cl)c3)nc2N)c1,-9,17%[46.1 µM],-13%,-6%,·,·
CC(C)(C)C1CCc2c(sc(NC(=O)C3c4ccccc4Oc4ccccc43)c2C(N)=O)C1 (stereo unspecified),-23,-7%[46.1 µM],-18%,-14%,·,?
CCn1c(=O)c(CCC(=O)NCC2CCCO2)c(C)c2c(C)nn(-c3ccccc3)c21 (stereo unspecified),-22,·,-5%[7.34 µM],-3%[7.34 µM],13µM*,·
CCn1c(=O)c(C(C)=O)nc2ccccc21,-66*,-5%,·,68%,-2%,12%
CCCC(c1nnnn1CC1CCCO1)N1CCN(c2cc(Cl)ccc2C)CC1 (stereo unspecified),-12,?,-29%,?,-20%,?
COCC(=O)Nc1c(C(=O)Nc2ccc3c(c2)OCCO3)oc2ccccc12,56,?,-10%,-9%,?,11µM*
CCn1c(C)c(C)c2cc(C(=O)NCCN3CCCCCC3)ccc21,-25,·,·,·,13µM*,·
Cc1ccc(C(=O)Nc2ccc(C)c(S(=O)(=O)Nc3ccccc3Cl)c2)s1,?,5.2µM*,-24%,-26%,10µM*,-29%
COc1ccc(N2CC(NC(=O)c3ccc(S(=O)(=O)N4CCOCC4)cc3)CC2=O)cc1 (stereo unspecified),-29,-4%[46.1 µM],-2%,-13%,·,·
